Source: article PMC4336329 (PLoS ONE, 2015)
The whole screen tested about 310,000 compounds, of which about 14,000 (4.5%) showed an effect of 50% or more. The effect is printed as a negative number. The sample holds strong results, similar compounds and a random draw of the others, so the mix is not that of the screen.

molecular target: human ether-à-go-go-related gene (hERG) potassium channel (human, UniProt Q12809); test: primary screen, population patch clamp on CHO cells stably expressing hERG; higher = less effect of the substance
Sequence (Q12809 whole entry, looked up): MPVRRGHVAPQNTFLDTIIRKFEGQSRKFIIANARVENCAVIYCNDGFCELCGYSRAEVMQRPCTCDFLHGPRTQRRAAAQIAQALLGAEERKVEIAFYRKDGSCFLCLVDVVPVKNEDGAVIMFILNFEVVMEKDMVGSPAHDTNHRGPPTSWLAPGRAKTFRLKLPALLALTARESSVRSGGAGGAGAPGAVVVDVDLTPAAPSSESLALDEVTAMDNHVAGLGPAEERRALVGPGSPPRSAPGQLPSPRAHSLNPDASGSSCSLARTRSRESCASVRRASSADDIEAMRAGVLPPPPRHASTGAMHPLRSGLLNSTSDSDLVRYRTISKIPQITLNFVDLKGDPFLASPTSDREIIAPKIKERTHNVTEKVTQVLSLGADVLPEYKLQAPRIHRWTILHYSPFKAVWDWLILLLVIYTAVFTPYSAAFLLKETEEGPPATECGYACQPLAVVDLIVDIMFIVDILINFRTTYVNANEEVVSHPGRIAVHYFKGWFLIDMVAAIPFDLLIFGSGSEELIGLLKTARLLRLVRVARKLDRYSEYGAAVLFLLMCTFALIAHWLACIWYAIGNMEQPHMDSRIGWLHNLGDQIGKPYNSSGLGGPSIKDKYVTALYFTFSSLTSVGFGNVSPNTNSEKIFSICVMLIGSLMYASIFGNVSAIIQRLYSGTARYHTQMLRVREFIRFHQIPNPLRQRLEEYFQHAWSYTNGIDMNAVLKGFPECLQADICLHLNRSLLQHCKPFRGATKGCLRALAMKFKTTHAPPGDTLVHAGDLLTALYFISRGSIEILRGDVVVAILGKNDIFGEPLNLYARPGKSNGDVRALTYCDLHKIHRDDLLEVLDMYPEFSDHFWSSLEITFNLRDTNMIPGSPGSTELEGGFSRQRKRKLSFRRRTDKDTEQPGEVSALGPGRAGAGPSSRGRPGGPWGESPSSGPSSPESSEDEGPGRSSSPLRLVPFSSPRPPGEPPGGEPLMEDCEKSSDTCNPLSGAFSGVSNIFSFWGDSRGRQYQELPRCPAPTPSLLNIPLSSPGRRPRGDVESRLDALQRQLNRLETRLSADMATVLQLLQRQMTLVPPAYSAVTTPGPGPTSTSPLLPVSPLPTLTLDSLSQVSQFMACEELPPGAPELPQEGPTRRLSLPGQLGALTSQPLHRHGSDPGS
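Further: peak tail current of the secondary pulse compared with the same well before compound.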

SMILES | hERG current change (%, negative = inhibition) at 10uM
COc1cc2c(cc1OC)C1(CCCC1)CNC2c1cccc([N+](=O)[O-])c1 (stereo not drawn) | -43.3%
C=CCOc1ccc(-c2nc3c(c(=O)[nH]c(=O)n3CCC)n2CCCC)cc1 | -5.34%
CC(=O)Nc1cccc(NC(=O)COc2ccc3c(c2)OCO3)c1 | 4.48%
CCN(CC)S(=O)(=O)c1cccc(NC(=O)COc2ccc(Cl)cc2Br)c1 | 2.59%
CC(=O)Nc1ccc(-c2csc(-c3cccnc3)n2)cc1 | 3.98%
COc1ccc(CC(=O)Nc2cc(Cl)ccc2N2CCCC2)cc1 | 15.7%
O=C(CCN1CCN(c2ccc(Cl)cc2)CC1)Nc1nccs1 | -13.3%
Cc1nnc(SCc2ccccc2)nc1/C=C/NOCc1ccc(Cl)cc1Cl | 13.9%
CC(C)[C@H](NC(=O)N1CCn2c1nc1ccccc12)C(=O)N[C@@H](C(=O)O)c1ccccc1 | 17.7%
Cc1ccc2c(c1)nnn2C1CCN(C(=O)Nc2ccccc2C)CC1 | -22.6%
CCn1c(COc2ccc(=O)n(-c3ccccc3)n2)nnc1SCc1cccc(OC)c1 | -39.1%
Cc1cccc(N2CCN(C(=O)COc3cc(=O)n(C)c4ccccc34)CC2)c1C | -61.2%
CCCCN(CCCC)/C(N)=N/c1nc(C)cc(C)n1 | -80.2%
COc1ccc(C(=O)N2CCN(c3ncccn3)CC2)cc1S(=O)(=O)N1CCOCC1 | 6.96%
CCCn1c(N)c(Sc2ccc(C)cc2)c(=O)n(CCC)c1=O | -14.3%
O=C(c1cc(F)ccc1F)C1CCCN(C(=O)c2ccc3nccnc3c2)C1 (stereo not drawn) | -50.2%
Cc1cc(C)n(C(=O)CSc2nc3ccccc3o2)n1 | 19.3%
N#C/C(=C\c1ccc(F)cc1F)S(=O)(=O)c1ccccn1 | 6.77%
COc1ccc(Cc2noc(CN3CCNC(=O)CC3)n2)cc1OC | 6.36%
COc1ccc(OCCOC(=O)c2cc(S(=O)(=O)N3CCOCC3)c(Cl)cc2Cl)cc1 | -17.7%
CC(C)COc1ccc(Br)cc1CNC(C)(C)C.Cl | -41.8%

SMILES | hERG current change (%, negative = inhibition) at 10uM
COc1cc2nc(SCC(=O)NCc3ccco3)n(Cc3ccc(Cl)cc3)c(=O)c2cc1OC | -3.17%
Cc1ccc(-n2nc(C)c3c(C)c(CCC(=O)O)c(C)nc32)cc1C | 30.7%
O=C(Nc1ccc(S(=O)(=O)C(F)F)cc1)c1ccc2c(=O)n3c(nc2c1)CCC3 | 24.1%
COc1cc(/C=N/NC(=O)CCN2CCN(C(c3ccccc3)c3ccccc3)CC2)ccc1O | -78.7%
CCCCn1c(N)c(N(CCOC)C(=O)C2CC(=O)N(c3cccc(SC)c3)C2)c(=O)[nH]c1=O (stereo not drawn) | 14.4%
O=C(N/N=C/c1cccnc1)c1ccc([N+](=O)[O-])cc1 | -7.74%
Cc1cc(C)cc(NC(=O)CSc2ccc(-c3cccs3)nn2)c1 | -52.2%
O=C(CCc1cccc(Cl)c1)NC1CCCN(Cc2ccccc2F)C1 (stereo not drawn) | -28.3%
O=C(CN1CCN(Cc2ccccc2Cl)C1=O)NCc1cccnc1 | -1.97%
COc1cc(/C=N/NC(=O)c2cc(C)n(-c3ccc(F)cc3)c2C)cc(OC)c1O | -13.4%
Cc1cc(C)cc(NC(=S)NC2CC3CCC(C2)N3Cc2ccco2)c1 (stereo not drawn) | -71.5%
CC(=O)Nc1cc(C(=O)N2CCc3ccccc3C2)ccc1Sc1ccc(Cl)cc1 | -45%
CN(C)CCNc1nc(-c2ccccc2)c2c(c1C#N)CC(C)(C)OC2 | -42.4%
COCCCNC(=O)c1cc2c(=O)n3cccc(C)c3nc2s1 | 7.44%
CCN1CCN(C(=O)c2ccc(CSc3ccc(C)cc3)cc2)CC1 | -63.6%
CC1=CCC2C(=O)N(c3ccc(C)cc3)C(=O)C2C1 (stereo not drawn) | -4.42%
Cc1cc(C)n(-c2ccc(C(=O)N3CCc4ccccc43)cc2)n1 | -3.89%
Cc1ccc(-c2nc(CS(=O)CC(=O)NCCN3CCCC3)c(C)o2)cc1 (stereo not drawn) | -5.74%
N/C(=N\OC(=O)/C=C/c1ccccc1)c1ccncc1 | -52.3%
Fc1ccc(C2CCCN2Cc2nc(Cc3ccccc3)no2)cc1 (stereo not drawn) | -15.2%
CCN1CCC(n2nccc2NC(=O)c2ccccc2Cl)CC1 | -21%

SMILES | hERG current change (%, negative = inhibition) at 10uM
COc1ccc(-c2cc3ccccc3n2CC(O)Cn2nc(C)cc2C)cc1 (stereo not drawn) | 4.62%
CCN(CC)S(=O)(=O)c1ccc(S(=O)(=O)N(CC(=O)Nc2ccccc2)CC2CCCO2)cc1 (stereo not drawn) | -18.6%
Cc1cccc(NC(=O)CSCC(=O)Nc2cc(Cl)ccc2N2CCOCC2)c1 | -31%
CC(=O)c1cccc(NC(=O)CN(C)Cc2ccc(OC(F)F)cc2)c1 | -55%
COc1cccc(N(CC(=O)NCc2ccccc2)C(=O)CCC(=O)Nc2nccs2)c1 | 10.8%
Cc1c(NC2=CC(=O)CCC2)c(=O)n(-c2ccccc2)n1C | 8.37%
CCOC(=O)C1CCN(C(=O)C(C)c2ccc([N+](=O)[O-])cc2)CC1 (stereo not drawn) | -21.4%
CC1=C(c2ccc(F)cc2)[N+](=O)C(C)(C)N1[O-] | 17.7%
CC(=O)c1ccc(NC(=O)CCc2nnc3ccc(NCc4ccco4)nn23)cc1 | 9.4%
COc1ccccc1N(C(=O)c1csnn1)C(C(=O)NC1CCCC1)c1ccccc1 (stereo not drawn) | -1.69%
Cc1ccc(OCCNC(=O)Cc2ccc(S(=O)(=O)N3CCOCC3)s2)cc1 | -24%
CN(c1ccccc1)c1nc(N)c([N+](=O)[O-])c(Nc2cccc(F)c2)n1 | 24%
CCC(C)N=C1Sc2nc3ccc(C)cc3cc2CN1CCOC (stereo not drawn) | -79%
Cc1cc(NC(=O)c2ccc(F)cc2)n(-c2ccccc2)n1 | -80.2%
COC(=O)c1cccc(NC(=S)N2CCN(c3ccccc3F)CC2)c1 | 5.71%
CC[C@H](C)[C@@H](C(=O)N1CCNCC1)n1cc([C@@H](N)CC(C)C)nn1.Cl | 11.9%
Cc1nn(Cc2n[nH]c(=S)n2Cc2ccccc2)c(C)c1Cl | 14%
CN(c1ccc(C(=O)NCc2ccc3c(c2)OCO3)cc1)S(=O)(=O)c1ccccc1 | -4.02%
Cc1cc(NCCCn2ccnc2)n2nc(-c3ccc(F)cc3)cc2n1 | -14%
c1ccc(Nc2c(-c3ccco3)nc3ccccn23)cc1 | 9.75%
O=C(Nc1ccc2ccccc2c1)/C(=C/c1cccc(Br)c1)NC(=O)c1ccco1 | -68.6%

SMILES | hERG current change (%, negative = inhibition) at 10uM
O=C(c1cncc(Br)c1)N1CCN(c2ccc(N3CCOCC3)nn2)CC1 | -2.06%
CSc1ncccc1C(=O)Nc1cccc(S(=O)(=O)N2CCCCC2)c1 | -64.3%
Cc1ccc(CC(=O)N2CCN(C(=O)c3ccco3)CC2)cc1 | -7.76%
Cn1c(=NC(=O)C2CC2)sc2cc(F)cc(F)c21 | -12.3%
COc1ccc(C2c3sc(=O)[nH]c3SC3C4CCC(C4)C23)cc1OC (stereo not drawn) | -17.5%
CCCc1nc(SCC(N)=O)[nH]c(=O)c1CC | 7.34%
CS(=O)(=O)c1cccc(C(=O)Nc2ccc(-c3nc4ccccc4[nH]3)cc2)c1 | 11.5%
CCN(CC)CCN(Cc1cc2ccc(C)cc2[nH]c1=O)C(=O)NC1CCCCC1 | -73.1%
O=C(C[n+]1ccccc1)Nc1nc2ccccc2s1.[Cl-] | 0.223%
COc1ccc(/C=C2\S/C(=N/S(=O)(=O)c3cccs3)NC2=O)cc1 | 8.45%
Cc1ccc(Cl)cc1NC(=S)N(CCCN1CCOCC1)Cc1ccco1 | -28.5%
CC(=O)Nc1ccc(S(=O)(=O)N2CCC(n3cnc4cc(F)ccc43)CC2)cc1 | -65.7%
COC(=O)c1cc(Cl)cc2c(C)c(C3(O)CCCCC3)[nH]c12 | 15%
COC(=O)CCCC(=O)N1CCCC(N(C)CCc2ccccc2)C1 (stereo not drawn) | -40.6%
CCC(C)NC(=O)CSc1ccc(S(=O)(=O)N2CCN(Cc3ccccc3)CC2)cn1 (stereo not drawn) | -16.6%
O=C1c2ccc3c4c(ccc(c24)C(=O)N1c1cccc(O)c1)C(=O)N(c1cccc(O)c1)C3=O | 8.86%
Cc1ccc(-c2nc(P(=O)(c3ccccc3)c3ccccc3)c(N3CCOCC3)o2)cc1 | -38.3%
CCn1cc(CN2CCN(Cc3cccc(OC)c3)C(CCO)C2)c(C)n1 (stereo not drawn) | -14.4%
O=[N+]([O-])c1ccc(NCCNCCOc2nonc2-c2ccccc2)c([N+](=O)[O-])c1 | -68.6%
COCC(C)n1c(-c2ccc3c(c2)NC(=O)CO3)csc1=Nc1ccc(OC(F)F)cc1 (stereo not drawn) | 2.76%
CCOC(=O)N1CCN(C(=O)Cn2cc3c(n2)CCCC3)CC1 | -72.4%
